Reference: PubChem BioAssay AID1159580 (chemical genetic matrix, 2015)
Hit rate of the full screen: of about 5,500 compounds, about 2,000 (36%) were called active. Roughly 18% stayed inconclusive and do not appear here. No stated cut-off is given here; in the data, active means normalized growth mostly below about 0.91 (no sharp cut-off); inconclusive means no clear call, values can overlap the other calls; inactive means mostly above about 0.92. Some of the results follow.

Assay: chemical genetic growth profiling, strain panel (AID 1159580);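 further: tested at 20 µM; growth read once vehicle control cultures reached saturation at 30 °C; 1 = growth at the plate median or of vehicle wells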
Settings: S. cerevisiae deletion strains, growth OD

Measured: normalized growth

COc1cc(=O)n(C)c2c(OCC(O)C(C)(C)O)cccc12 (stereo unspecified)
inactive: locus YAL013W, strain DEP1, stronger effect = lower value 1.03 | locus YAL040C, strain CLN3, stronger effect = lower value 0.99 | locus YCL061C, strain MRC1 (second series), stronger effect = lower value 1.01 | locus YDR363W, strain ESC2, stronger effect = lower value 1.01 | locus YER002W, strain NOP16, stronger effect = lower value 0.999 | locus YJR075W, strain HOC1, stronger effect = lower value 1.01 | locus YNL128W, strain TEP1, stronger effect = lower value 0.99 | locus YNL175C, strain NOP13, stronger effect = lower value 1 | locus YNL197C, strain WHI3, stronger effect = lower value 1.02 | locus YNL224C, strain SQS1, stronger effect = lower value 1.01 | locus YOR083W, strain WHI5 (second series), stronger effect = lower value 1.02

COc1cccc2c(C)cc(=O)[nH]c12
inactive: locus YAL021C, strain ccr4, stronger effect = lower value 1.01 | locus YAL026C, strain drs2, stronger effect = lower value 0.972 | locus YAL030W, strain snc1, stronger effect = lower value 0.977 | locus YBL061C, strain skt5, stronger effect = lower value 0.938 | locus YBR009C, strain hhf1, stronger effect = lower value 0.938 | locus YBR021W, strain FUR4, stronger effect = lower value 1.07 | locus YBR023C, strain chs3, stronger effect = lower value 0.928 | locus YBR171W, strain sec66, stronger effect = lower value 0.963 | locus YBR229C, strain ROT2, stronger effect = lower value 0.969 | locus YBR279W, strain paf1, stronger effect = lower value 0.987 | locus YCL011C, strain gbp2, stronger effect = lower value 0.924 | locus YCL016C, strain dcc1, stronger effect = lower value 0.949 | locus YCL029C, strain bik1, stronger effect = lower value 0.932 | locus YCL061C, strain MRC1, stronger effect = lower value 0.956 | locus YCL069W, strain vba3, stronger effect = lower value 0.98 | locus YCR088W, strain abp1, stronger effect = lower value 0.972 | locus YDL005C, strain med2, stronger effect = lower value 0.992 | locus YDL035C, strain GPR1, stronger effect = lower value 0.958 | locus YDL040C, strain nat1, stronger effect = lower value 0.972 | locus YDL074C, strain BRE1, stronger effect = lower value 0.853 | locus YDL101C, strain DUN1, stronger effect = lower value 0.941 | locus YDL134C, strain PPH21, stronger effect = lower value 0.961 | locus YDL185W, strain tfp1, stronger effect = lower value 0.933 | locus YDR001C, strain nth1, stronger effect = lower value 0.957 | locus YDR069C, strain doa4, stronger effect = lower value 0.971 | locus YDR137W, strain rgp1, stronger effect = lower value 0.847 | locus YDR159W, strain sac3, stronger effect = lower value 0.862 | locus YDR162C, strain NBP2, stronger effect = lower value 0.881 | locus YDR297W, strain sur2, stronger effect = lower value 0.974 | locus YDR318W, strain mcm21, stronger effect = lower value 0.949 | locus YDR334W, strain swr1, stronger effect = lower value 0.978 | locus YDR335W, strain msn5, stronger effect = lower value 0.941 | locus YDR388W, stronger effect = lower value 0.929 | locus YEL003W, strain gim4, stronger effect = lower value 0.971 | locus YEL037C, strain rad23, stronger effect = lower value 0.974 | locus YEL061C, strain CIN8 (second series), stronger effect = lower value 0.969 | locus YEL061C, strain CIN8, stronger effect = lower value 0.963 | locus YER015W, strain faa2, stronger effect = lower value 0.986 | locus YER016W, strain bim1, stronger effect = lower value 0.953 | locus YER110C, stronger effect = lower value 0.946 | locus YER111C, strain swi4, stronger effect = lower value 0.977 | locus YER155C, strain BEM2, stronger effect = lower value 0.946 | locus YER167W, strain BCK2, stronger effect = lower value 0.947 | locus YFR010W, strain ubp6, stronger effect = lower value 0.975 | locus YGL078C, strain dbp3, stronger effect = lower value 0.962 | locus YGL167C, strain pmr1, stronger effect = lower value 0.982 | locus YGL173C, strain kem1, stronger effect = lower value 0.962 | locus YGL227W, strain vid30, stronger effect = lower value 0.961 | locus YGL248W, strain PDE1, stronger effect = lower value 0.919 | locus YGR078C, strain PAC10, stronger effect = lower value 0.904 | locus YGR252W, strain gcn5, stronger effect = lower value 0.874 | locus YHR013C, strain ard1, stronger effect = lower value 0.848 | locus YHR027C, strain rpn1, stronger effect = lower value 0.984 | locus YHR030C, strain SLT2, stronger effect = lower value 0.945 | locus YHR079C, strain IRE1 (second series), stronger effect = lower value 0.933 | locus YHR094C, strain hxt1, stronger effect = lower value 0.953 | locus YHR129C, strain ARP1, stronger effect = lower value 0.936 | locus YIL066C, strain RNR3, stronger effect = lower value 0.929 | locus YIL073C, strain SPO22, stronger effect = lower value 0.812 | locus YIL125W, strain kgd1, stronger effect = lower value 0.96 | locus YIR030C, strain dcg1, stronger effect = lower value 0.954 | locus YJL092W, strain hpr5, stronger effect = lower value 0.972 | locus YJL095W, strain BCK1 (second series), stronger effect = lower value 0.965 | locus YJL115W, strain asf1, stronger effect = lower value 0.981 | locus YJL129C, strain trk1, stronger effect = lower value 0.966 | locus YJL134W, strain LCB3, stronger effect = lower value 0.968 | locus YJL154C, strain vps35, stronger effect = lower value 0.979 | locus YJL164C, strain tpk1, stronger effect = lower value 0.949 | locus YJL168C, strain set2, stronger effect = lower value 0.948 | locus YJL187C, strain SWE1 (second series), stronger effect = lower value 0.908 | locus YJL187C, strain SWE1, stronger effect = lower value 0.989 | locus YJR043C, strain POL32, stronger effect = lower value 0.885 | locus YKL068W, stronger effect = lower value 0.951 | locus YKL085W, strain MDH1 (second series), stronger effect = lower value 0.941 | locus YKL085W, strain MDH1, stronger effect = lower value 0.941 | locus YKL160W, strain elf1, stronger effect = lower value 0.944 | locus YKR026C, strain gcn3, stronger effect = lower value 0.972 | locus YKR091W, strain srl3, stronger effect = lower value 0.981 | locus YLL026W, stronger effect = lower value 0.952 | locus YLL041C, strain sdh2, stronger effect = lower value 0.956 | locus YLR027C, strain aat2, stronger effect = lower value 0.955 | locus YLR039C, strain RIC1, stronger effect = lower value 0.697 | locus YLR058C, strain SHM2, stronger effect = lower value 0.94 | locus YLR102C, strain apc9, stronger effect = lower value 0.942 | locus YLR221C, strain rsa3, stronger effect = lower value 0.949 | locus YLR258W, strain gsy2, stronger effect = lower value 0.941 | locus YLR262C, strain YPT6 (second series), stronger effect = lower value 0.887 | locus YLR262C, strain YPT6, stronger effect = lower value 0.732 | locus YLR268W, strain sec22, stronger effect = lower value 0.9 | locus YLR320W, strain mms22, stronger effect = lower value 0.94 | locus YLR342W, strain FKS1 (second series), stronger effect = lower value 0.838 | locus YLR342W, strain FKS1, stronger effect = lower value 0.957 | locus YLR357W, strain rsc2, stronger effect = lower value 0.974 | locus YLR370C, strain arc18, stronger effect = lower value 0.932 | locus YLR384C, strain iki3, stronger effect = lower value 0.981 | locus YML016C, strain PPZ1, stronger effect = lower value 0.958 | locus YML032C, strain rad52, stronger effect = lower value 0.948 | locus YML124C, strain tub3, stronger effect = lower value 0.952 | locus YMR058W, strain fet3, stronger effect = lower value 0.955 | locus YMR078C, strain ctf18, stronger effect = lower value 0.937 | locus YMR125W, strain sto1, stronger effect = lower value 0.959 | locus YMR129W, stronger effect = lower value 0.958 | locus YMR205C, strain PFK2, stronger effect = lower value 0.958 | locus YMR223W, strain ubp8, stronger effect = lower value 0.942 | locus YMR231W, strain pep5, stronger effect = lower value 1 | locus YMR307W, strain GAS1, stronger effect = lower value 0.974 | locus YNL067W, strain RPL9B, stronger effect = lower value 0.875 | locus YNL209W, strain ssb2, stronger effect = lower value 0.991 | locus YNL248C, strain rpa49, stronger effect = lower value 0.968 | locus YNL250W, strain rad50, stronger effect = lower value 0.925 | locus YNL271C, strain bni1, stronger effect = lower value 0.955 | locus YNL298W, strain CLA4, stronger effect = lower value 0.978 | locus YNL307C, strain MCK1, stronger effect = lower value 0.91 | locus YNL322C, strain KRE1 (second series), stronger effect = lower value 0.977 | locus YNL322C, strain KRE1, stronger effect = lower value 0.971 | locus YNR049C, strain mso1, stronger effect = lower value 0.97 | locus YNR052C, strain pop2, stronger effect = lower value 0.986 | locus YOL012C, strain htz1 1.3 | locus YOL147C, strain pex11, stronger effect = lower value 0.945 | locus YOR001W, strain rrp6, stronger effect = lower value 0.954 | locus YOR061W, strain CKA2, stronger effect = lower value 0.965 | locus YOR069W, strain VPS5, stronger effect = lower value 0.965 | locus YOR070C, strain gyp1, stronger effect = lower value 0.965 | locus YOR080W, strain dia2, stronger effect = lower value 0.983 | locus YOR083W, strain WHI5, stronger effect = lower value 0.929 | locus YOR106W, strain vam3, stronger effect = lower value 0.938 | locus YOR136W, strain idh2, stronger effect = lower value 0.951 | locus YOR144C, strain elg1, stronger effect = lower value 0.964 | locus YOR265W, strain rbl2, stronger effect = lower value 0.966 | locus YOR290C, strain snf2, stronger effect = lower value 0.891 | locus YOR316C, strain cot1, stronger effect = lower value 0.937 | locus YPL051W, strain arl3, stronger effect = lower value 0.938 | locus YPL055C, strain LGE1, stronger effect = lower value 0.775 | locus YPL078C, strain atp4, stronger effect = lower value 0.896 | locus YPL106C, strain sse1, stronger effect = lower value 0.898 | locus YPL240C, strain hsp82, stronger effect = lower value 0.959 | locus YPL241C, strain CIN2, stronger effect = lower value 0.958 | locus YPR119W, strain clb2, stronger effect = lower value 0.937 | locus YPR141C, strain kar3, stronger effect = lower value 0.953 | locus YPR163C, strain tif3, stronger effect = lower value 0.933 | locus YPR167C, strain met16, stronger effect = lower value 0.959
active: locus YBR231C, strain swc5, stronger effect = lower value 0.909 | locus YDL192W, strain arf1, stronger effect = lower value 0.887 | locus YDR101C, strain arx1, stronger effect = lower value 0.908 | locus YDR195W, strain ref2 1.15 [resistant] | locus YDR392W, strain spt3, stronger effect = lower value 0.641 | locus YDR502C, strain sam2, stronger effect = lower value 0.875 | locus YER155C, strain BEM2 (second series), stronger effect = lower value 0.786 | locus YGL086W, strain mad1, stronger effect = lower value 0.889 | locus YGL240W, strain doc1, stronger effect = lower value 0.843 | locus YGL253W, strain hxk2, stronger effect = lower value 0.891 | locus YGR135W, strain pre9, stronger effect = lower value 0.887 | locus YHR142W, strain chs7, stronger effect = lower value 0.835 | locus YHR200W, strain rpn10, stronger effect = lower value 0.919 | locus YJL095W, strain BCK1, stronger effect = lower value 0.793 | locus YJL166W, strain qcr8, stronger effect = lower value 0.891 | locus YKL009W, strain mrt4, stronger effect = lower value 0.874 | locus YKR001C, strain vps1, stronger effect = lower value 0.802 | locus YLL001W, strain dnm1, stronger effect = lower value 0.893 | locus YLR330W, strain CHS5, stronger effect = lower value 0.896 | locus YLR371W, strain rom2, stronger effect = lower value 0.89 | locus YLR418C, strain cdc73, stronger effect = lower value 0.715 | locus YML120C, strain ndi1, stronger effect = lower value 0.911 | locus YMR263W, strain SAP30, stronger effect = lower value 0.855 | locus YNL071W, strain lat1, stronger effect = lower value 0.897 | locus YNL233W, strain BNI4, stronger effect = lower value 0.827 | locus YOL006C, strain TOP1, stronger effect = lower value 0.511 | locus YOR184W, strain ser1, stronger effect = lower value 0.847 | locus YOR270C, strain vph1, stronger effect = lower value 0.714 | strain wtn01, stronger effect = lower value 0.881
